The full ranking holds about 68,000 sequences; the median of “fluorescence intensity (a.u.)” is about 9,100, and the highest 2% start at about 16,000. Many of the other results were omitted from the sample, so the highest values are more common in it than they were.

Sequence of OsWRKY34 (Q0JBA9 entry or part of it): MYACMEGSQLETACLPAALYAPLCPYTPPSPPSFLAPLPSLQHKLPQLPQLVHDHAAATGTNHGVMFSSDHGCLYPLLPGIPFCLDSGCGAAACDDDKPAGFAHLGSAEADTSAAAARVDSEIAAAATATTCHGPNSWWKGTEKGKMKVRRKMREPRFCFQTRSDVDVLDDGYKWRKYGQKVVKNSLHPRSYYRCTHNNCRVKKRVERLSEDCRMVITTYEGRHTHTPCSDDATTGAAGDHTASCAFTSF

This experiment deals with OsWRKY34 (Oryza sativa, UniProt Q0JBA9 1-250). Nature of the experiment: protein-binding microarray (RPBM); PBS, 2% BSA, 51.3 ng/ul salmon testes DNA, 50 uM zinc acetate, 200 nM TF, 25 C, 1 h; high values mean tight binding. Particulars: protein: recombinant; tags: N-terminal polyhistidine and DsRed monomer fusion (pET32a); label: CyDye5-dUTP incorporated in the synthesized complementary strand; 3' TTTTT single-stranded linker to array surface; dsDNA, one strand shown. In short, it runs like this:
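The binding signal for each feature is its fluorescence intensity in arbitrary units. An Axon 4000B scanner was used to read a custom Agilent array that had been made double-stranded with Cy5-dUTP primer extension, blocked with 2% BSA, incubated at 25 °C for 1 h with 200 nM protein in PBS, 2% BSA, salmon testes DNA and 50 µM zinc acetate, and washed. The protein was an N-terminal polyhistidine–DsRed transcription factor fusion from E. coli BL21-CodonPlus, purified on Ni–NTA.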
Take “GATGGTGTGTGTGTGTGGCTGTGTGCACCTAAGAATTTCTCGGAGTCACCTAGTGCAG”: the binding signal is 10400 fluorescence intensity (a.u.).
For “TCTCAGCGGCCCGAACCTGTCTACGTCGCCCGTGTCTTGTCGGAGTCACCTAGTGCAG” the value was 11200 fluorescence intensity (a.u.); for “GTCTGTGAATGTTTTATTTGCCTTGTCTGAACTATCTTTACGGAGTCACCTAGTGCAG”, 11400 fluorescence intensity (a.u.); for “AACGGTCAAATATGTGCTAAAAAGTCAACGGTGTCAAATACGGAGTCACCTAGTGCAG”, 11300 fluorescence intensity (a.u.).
For “GCTCTGAATTTTATTTTTTCCGCTTCTTGATTTCTTCGTTCGGAGTCACCTAGTGCAG” the value was 9450 fluorescence intensity (a.u.).
For the sequence “AGTAGTCCTTCAAGCTCCAATCATATACCCCTGATACTAACGGAGTCACCTAGTGCAG”, the binding signal is 8300 fluorescence intensity (a.u.).
In the case of “TCCATTTCCTTGTTTGGTTGGGTGGATGAGAATGGATTGACGGAGTCACCTAGTGCAG”, the binding signal was 9010 fluorescence intensity (a.u.).
For “TTCCTAGTACTATCTGCGTTGCGTTGACTGACATGTGGGCCGGAGTCACCTAGTGCAG” the value was 17000 fluorescence intensity (a.u.).
For “TTGGGTTGGGTTGGGTGGTCCATTCTGTACGGTGCGCCGGCGGAGTCACCTAGTGCAG” the value was 19600 fluorescence intensity (a.u.); for “GGGAGGGCAACTGAAGAGGAGTGGCGAGGGAGGGCTTTTGCGGAGTCACCTAGTGCAG”, 12200 fluorescence intensity (a.u.); for “CTGGGGTTGGCCTGGGCTGATATATGTTTGGCGCTCAAAACGGAGTCACCTAGTGCAG”, 11100 fluorescence intensity (a.u.).
Regarding “GAATTCTTGTGTTCCAAGCATTTCGATTTGCTCCTCTCTTCGGAGTCACCTAGTGCAG”, the binding signal is 9020 fluorescence intensity (a.u.).
For “AATGTTAACGGTGCATGTGGTTGGTTGATTTGATTAGTGACGGAGTCACCTAGTGCAG” the value was 15300 fluorescence intensity (a.u.); for “CCCTCCGTTTCAAAATGTTTGACACCGTTGACTTTTTAATCGGAGTCACCTAGTGCAG”, 14900 fluorescence intensity (a.u.).
For “GATTCATCTTGCCCTCAAAGTTTCCTGCTTTGTTTGATCACGGAGTCACCTAGTGCAG” the value was 9520 fluorescence intensity (a.u.); for “GAGGAAATGCCTGGGAGGAGGAGGAGGGACTCGGGGCGGGCGGAGTCACCTAGTGCAG”, 13300 fluorescence intensity (a.u.); for “CACCCAAACCAAATCAAATCCGTCCATCCATTCGCCTCTACGGAGTCACCTAGTGCAG”, 8960 fluorescence intensity (a.u.).
For “TTGATTTTTTGTTGCAAAAGAATATTTTAATTCACTGCAACGGAGTCACCTAGTGCAG” the value was 24300 fluorescence intensity (a.u.).
As for “CGCCTTCGCCTCCGGCCCCTTATATGGCGTGGCGGGGAGGCGGAGTCACCTAGTGCAG”, the binding signal was 8930 fluorescence intensity (a.u.).
For “CTCACTTGACCGTGAACAGCACTCACTTGATTTGTACTTTCGGAGTCACCTAGTGCAG” the value was 10000 fluorescence intensity (a.u.).
For “AAGGGGATCGGAGATGCCGCTGGGCAAGTACTACTGCGACCGGAGTCACCTAGTGCAG” the value was 29900 fluorescence intensity (a.u.); for “TCGAACTATGTTTCTGGAGTTGTTTGTGTTAAAGTCCCAACGGAGTCACCTAGTGCAG”, 8860 fluorescence intensity (a.u.).
For “TGTGCGCGTGTTGTTTTTTTGGCTTCTTTTTCGCTTGCCACGGAGTCACCTAGTGCAG” the value was 11400 fluorescence intensity (a.u.); for “GATCATCTGGTGGTGTGTTCTACGGGTTGCAGCTTCTTTCCGGAGTCACCTAGTGCAG”, 10600 fluorescence intensity (a.u.).
Turning to “CATTAATTCCAACATATAGTACTCCGCCATTTTGACTCGCCGGAGTCACCTAGTGCAG”, the binding signal is 8640 fluorescence intensity (a.u.).
For “ACATCCTTCTGGGTTGATTTTTTTCTATAGAGGGGTAGGTCGGAGTCACCTAGTGCAG” the value was 8590 fluorescence intensity (a.u.).
Regarding “AAACCATTTTTTTTATCTATTATCCTTTGACTGTTTAATTCGGAGTCACCTAGTGCAG”, the binding signal is 10500 fluorescence intensity (a.u.).
Regarding “ATGTTTTTATGCTGCATTCCCCATGTGTGTTTCCTTCTAACGGAGTCACCTAGTGCAG”, the binding signal is 19600 fluorescence intensity (a.u.).
For “TTGTGTGTTCTTCCATCTGGCAATGGCATCTGCAGCAGCACGGAGTCACCTAGTGCAG” the value was 9530 fluorescence intensity (a.u.); for “CTGCTCTTTCTTCTCTCTGCATTCCATTTCATTACTGCCTCGGAGTCACCTAGTGCAG”, 11000 fluorescence intensity (a.u.); for “GAGGGCAAGGGCGGCGGGTCTAACACAACACAATAAGAGTCGGAGTCACCTAGTGCAG”, 9470 fluorescence intensity (a.u.).
For “TAGGGTTTGGTTGGGTTTTTGGGTGTTTTCAGACGGAGAGCGGAGTCACCTAGTGCAG” the value was 12800 fluorescence intensity (a.u.); for “ACGAACGGTCAAACATGTGCTAAAAAGTCAACGGTGTCAACGGAGTCACCTAGTGCAG”, 15900 fluorescence intensity (a.u.); for “ATATCATGTTTATTATCTTGTTATTTTGGATTAAAATATGCGGAGTCACCTAGTGCAG”, 9720 fluorescence intensity (a.u.).
For “AGTTCTTGGAGTCACATGGTTGGTGGTGGTGTGGGCAGTTCGGAGTCACCTAGTGCAG” the value was 14200 fluorescence intensity (a.u.); for “GTGGTCCAATCACCCTTTGACCCTTCGCCTCCGTGGCGCCCGGAGTCACCTAGTGCAG”, 8500 fluorescence intensity (a.u.).
Regarding “AGAGGAGACAGAACCCCTGACTTTATACAGTTTGCAGTTACGGAGTCACCTAGTGCAG”, the binding signal is 8340 fluorescence intensity (a.u.).
“CACGCGATGAAATCATCTGCGCATCCTGTACTTTCAATTTCGGAGTCACCTAGTGCAG”: the binding signal is 8030 fluorescence intensity (a.u.).
For “TTTTTTCGGTGTTTTTCTTTTTGTTTCTTTTCGCTTCGCTCGGAGTCACCTAGTGCAG” the value was 12700 fluorescence intensity (a.u.); for “TTTTGGTTTTATGAGGCGGTGGATGGATACTTGTTACACTCGGAGTCACCTAGTGCAG”, 10300 fluorescence intensity (a.u.).
Consider “TCTTTTTGTTTGACTTTTTTAAAACCACAGGTCACCCTTACGGAGTCACCTAGTGCAG”, for which the binding signal is 14800 fluorescence intensity (a.u.).
“TGTCTTGGTCTTGTGGCGTTTATTGTTGCCGTCTGAGCGACGGAGTCACCTAGTGCAG”: the binding signal was 11000 fluorescence intensity (a.u.).

(Values after PMC7819943, “Rice protein-binding microarrays: a tool to detect cis-acting elements near promoter regions in rice”.)
